Data on 64 molecules can be found in PubChem BioAssay AID1578 (Sanford-Burnham Center for Chemical Genomics, 2009).

For orientation: inhibition means the change of the read-out against control, counted positive when it falls.

Among all 290,000 compounds or so, about 3,000 (1%) were called active. The sample holds actives, similar compounds and a random draw of the others, so the mix is not that of the screen. No stated cut-off is given here; in the data, active means inhibition mostly above about 36% (no sharp cut-off); inactive means mostly below about 34%.

The experiment in a line: inhibition of NOD1-driven NF-kB reporter – cell-based, luminescence, uHTS, primary screen (AID 1578).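 Further: HEK-293T reporter cells stimulated with the NOD1 agonist gamma-tri-DAP.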 The conditions noted are these: NOD1-driven NF-kB luciferase reporter cells, at 4 µM, active compounds read high.
Consider `COc1ccc(C(=O)Nn2c(SCC(=O)NCc3ccco3)nc3ccccc3c2=O)cc1`, for which the inhibition is -0.3% (inactive).

Consider `O=C1/C(=C\c2cccc(O)c2O)SC(=S)N1Cc1ccccc1`, for which the inhibition was -20.4% (inactive).

For the molecule `Cc1csc(NC(=O)c2cc3c(s2)CCC3)n1`, the inhibition was 5.9% (inactive).

For the molecule `COc1ccc(/C=C(/NC(=O)c2ccco2)C(=O)N2CCCC2=O)cc1`, the inhibition was -22.3% (inactive).

As for `Cc1ccc2nc(N3CCN(c4cccc(C)c4C)CC3)c3nnnn3c2c1`, the inhibition was 6.9% (inactive).

Turning to `Cc1csc(NC(=O)c2cc3c(s2)CCCCC3)n1`, the inhibition is 73.7% (active).

As for `CN1CCN(C(=O)C2CCCN(S(=O)(=O)c3ccc(F)cc3)C2)CC1` (centres undefined), the inhibition was -7.3% (inactive).

Consider `COc1ccc(-c2nnc3sc(C4CCCCC4)nn23)cc1OC`, for which the inhibition was 9.5% (inactive).

`Nc1ccc(Nc2ccccc2N)cc1`: the inhibition is 2.7% (inactive).

On to `CCN(CC)CC(=O)NCc1cc(-c2ccc(OC)cc2)no1`, for which the inhibition was -8.1% (inactive).

`Cc1nc2ccc(S(=O)(=O)NCC(=O)N3CCN(c4ccccn4)CC3)cc2s1`: the inhibition is 8.2% (inactive).

As to `Cc1nnc(NC(=O)c2c(F)c(F)c(F)c(F)c2F)s1`, the inhibition was -22.9% (inactive).

For `Cc1ccc(C(=O)O/N=C(\N)c2ccccn2)cc1`, the inhibition is 11.3% (inactive).

In the case of `N=c1c2c(n(Cc3ccc(Br)cc3)c3c1CCC3)CCCC2`, the inhibition was 39% (inactive).

Turning to `COc1ccc(/C=N/NC(=O)CCn2nnc3ccccc32)cc1`, the inhibition was -3.7% (inactive).

As to `CCOC(=O)c1ccccc1Nc1cn(C(C)=O)c2ccccc12`, the inhibition was -3.8% (inactive).

For the molecule `O=c1c2cc(NC(=S)N3CCCCC3)ccc2nc2n1CCCCC2`, the inhibition is -32.7% (inactive).

With `COc1ccccc1NC(=O)Nc1cnccn1`, the inhibition is 111% (active).

As to `CC(=O)NNC(=O)c1ccncc1`, the inhibition was -26.4% (inactive).

In the case of `O=C1CCCN1S(=O)(=O)c1ccc(F)cc1`, the inhibition was 5.5% (inactive).

As for `Cc1nc2ccc(NC(=O)c3ccc(Cl)c(S(=O)(=O)N(C)c4ccccc4)c3)cc2s1`, the inhibition was 51.8% (inactive).

In the case of `CCCC(O)(CCC)C(=O)NN(C(=O)CCl)c1ccccc1`, the inhibition was -30.8% (inactive).

Take `O=C(c1ccc2c3c(cccc13)CC2)C1CCCN(C(=O)c2ccc[n+]([O-])c2)C1` (centres undefined): the inhibition was 10.8% (inactive).

In the case of `Cc1ccc(NC(=O)c2ccc(Nc3c([N+](=O)[O-])cc([N+](=O)[O-])cc3[N+](=O)[O-])cc2)cc1`, the inhibition is 4.8% (inactive).

As to `CSc1nc2c(c(=O)[nH]1)CCCC2`, the inhibition is -21.3% (inactive).

In the case of `N#Cc1cc(NCC2CCCO2)c([N+](=O)[O-])cc1C#N` (centres undefined), the inhibition is -23.8% (inactive).

In the case of `COC(=O)C(CCSC)NS(=O)(=O)c1ccc(Cl)cc1` (centres undefined), the inhibition is -19.4% (inactive).

Turning to `COc1ccc(N=Cc2cccc(C)c2O)cc1Cl`, the inhibition is -10% (inactive).

On to `CN1CCN(NC(=O)C23CC4CC(CC(C4)C2)C3)CC1`, for which the inhibition was -2.4% (inactive).

On to `CCOC(=O)C1(Cc2cccc(OC)c2)CCCN(C(=O)CCc2cccnc2)C1` (centres undefined), for which the inhibition is -50.3% (inactive).

With `C(=N\Nc1nc2ccccc2[nH]1)/c1ccncc1`, the inhibition was -22% (inactive).

For `Clc1ccc(CN2CCc3c([nH]c4ccccc34)C2)cc1Cl`, the inhibition is -1.2% (inactive).

As for `COc1cccc(C=Nc2cccnc2)c1O`, the inhibition is -7.3% (inactive).

On to `Cc1ccc(-c2nn(CC(=O)NCc3cc(-c4nn(C)c(=O)c5ccccc45)ccc3C)c(=O)c3ccccc23)cc1`, for which the inhibition was 93.8% (active).

In the case of `O=C1/C(=C/c2ccccc2[N+](=O)[O-])COc2ccccc21`, the inhibition is 47.1% (active).

`Cc1cccc(CS(=O)(=O)c2ncc(Cl)c(C(=O)NCc3ccc4c(c3)OCO4)n2)c1`: the inhibition was 70.3% (active).

As for `O=C(CSc1nc2ccccc2n1-c1ccccc1)Nc1ncc(Cl)cc1Cl`, the inhibition was 48.8% (inactive).

With `OCCN(CCO)CC(O)CN1c2ccccc2Sc2ccccc21` (centres undefined), the inhibition is 2.7% (inactive).

With `COc1ccc2sc3ccccc3c(=O)c2c1OC`, the inhibition was 97.4% (active).

In the case of `OCCNCCCCOc1cccc(Br)c1`, the inhibition was 75.8% (active).

With `CN1C/C(=C/c2ccsc2)C(=O)/C(=C/c2ccsc2)C1`, the inhibition was -44.5% (inactive).

In the case of `CCOC(CNc1cc(C)nc2c(-c3ccccc3OC)c(C)nn12)OCC`, the inhibition was -6.1% (inactive).

On to `CCOC(=O)c1c(C)c2c(=O)[nH]cnc2n1-c1ccccc1`, for which the inhibition is 32.5% (active).

As to `CC(=O)c1cc2c(cc1NC(=O)CCCC(=O)O)OCO2`, the inhibition was -9.2% (inactive).

Take `CCN(CC)CC1CCCCN1CC(=O)N1c2ccccc2C(=O)Nc2cccnc21` (centres undefined): the inhibition was 5.4% (inactive).

With `C/C=C(/C)C(=O)OC(C)(C)[C@@H]1Cc2c(ccc3ccc(=O)oc23)O1`, the inhibition was -44.4% (inactive).

With `CCOc1ccc2nc(SCC#N)c(C#N)cc2c1`, the inhibition is 68.2% (active).

For the molecule `CCCCn1c(SCC(=O)c2ccccc2)nc2ccsc2c1=O`, the inhibition is 21.6% (inactive).

For `O=C(O)c1ccc(-c2ccc(-c3ccccc3)cc2)s1`, the inhibition is 93.5% (active).

Take `Cc1ccc(NC(=O)/C(C#N)=C/c2ccccc2C(F)(F)F)cc1`: the inhibition is -32.5% (inactive).

As to `CCC(C)N1C(=O)CCC1C(=O)N1CCN(c2ccccc2F)CC1` (centres undefined), the inhibition was 2.8% (inactive).

On to `O=C(NNC(=S)Nc1ccccc1)c1ccccc1[N+](=O)[O-]`, for which the inhibition was -34.4% (inactive).

In the case of `CC(C)NC(=O)c1ccc2c(c1)N(CC(=O)N1CCCCC1)C(=O)C(C)(C)O2`, the inhibition was 1.4% (inactive).

For the molecule `O=c1[nH]c(/C(Cl)=C/c2c(F)cccc2Cl)nc2cc(Cl)ccc12`, the inhibition was 25.9% (inactive).

Turning to `CC(=O)Oc1ccc(N2C(=O)C3C4C=CC(CO)(O4)C3C2=O)cc1` (centres undefined), the inhibition is -9.3% (inactive).

For `Cc1ccc2c(c1)N(CC(=O)NC1CCCC1)C(=O)CO2`, the inhibition was -27.1% (inactive).

In the case of `CC(C)CCNC(=S)Nc1ccc(Br)cc1`, the inhibition is -18.8% (inactive).

As for `O=C(N/N=C/c1cccnc1)C1CCCCC1`, the inhibition was -16.2% (inactive).

Consider `Cc1ccc(-n2cc(C(=O)O)c(=O)cc2C)c(C)c1`, for which the inhibition was -25.8% (inactive).

Regarding `COc1ccc(-c2nc3ccccc3s2)cc1`, the inhibition was -35.3% (inactive).

For the molecule `COc1ccc(-c2nsc3c(N4CCCCC4C)ncnc23)cc1` (centres undefined), the inhibition is 77.6% (active).

In the case of `CC(=O)/C(C#N)=C1\NC(=O)C(Cc2ccccc2Cl)S1` (centres undefined), the inhibition is 14.5% (inactive).

For the molecule `COc1cc(OC)cc(C(=O)Nc2cccc(NC(=O)c3ccccc3)c2)c1`, the inhibition is 2.4% (inactive).

For the molecule `CCN1CCN(CC(=O)N/N=C/c2cc(Br)cs2)CC1`, the inhibition was 104% (active).
